LASV entry inh: qHTS for Inhibitors of binding or entry into cells for Lassa Virus. 300,000 compounds, 1.2% hits. Lassa virus pseudotype entry inhibition, cell reporter. Potency, µM (titrated, usually from 37.9 µM), inactives show top-dose activity change, negative = inhibition, most hits filed as inhibitors; calls by dose curve; tested in HEK293 cells; also: potency is read from the fitted curve at half-maximal effect; nearly all actives have a fitted effect of over 50% in size
HCMV inh: qHTS Assay for inhibitors of the human cytomegalovirus (HCMV). 410,000 compounds, 4.5% hits. HFF cells, HCMV-luciferase reporter, 72 h; active compounds read low. AID 1259415, 2018. activity change, negative = inhibition, % at 57.5 µM; in the data active = activity change below about -60%; inconclusive = no clear call, values can overlap the other calls; inactive = above about -39%
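Two-dose cell screen: HFF monolayers treated with compounds and infected with luciferase-expressing HCMV at 1 PFU/cell, 72 h at 37C, then lysed for luciferase measurement.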
Marburg entry inh: qHTS for inhibitors of binding or entry into cells for Marburg Virus | Marburg virus pseudotyped entry inhibition, cell reporter | Potency, µM (titrated, usually from 37.8 µM), without a hit: at the top dose activity change, negative = inhibition, actives largely listed as inhibitors | 300,000 compounds, 1.8% hits | AID 540276, 2011; calls by dose curve; tested in HEK293 cells; also: potency is read from the fitted curve at half-maximal effect
FMDV antiviral: High Throughput Screening for Foot and Mouth Disease Virus Antivirals; FMDV antiviral cell-based qHTS; Potency, µM (titrated, usually from 57.9 µM), for the others: top-dose activity change, negative = inhibition, actives largely listed as inhibitors; 410,000 compounds, 1.2% hits; calls by dose curve; tested in HEK293T cells; also: read-out not given here; potency is read from the fitted curve at half-maximal effect; nearly all actives have a fitted effect of over 45% in size
* hit, by the source's call; ? = inconclusive; · = no result shown; + = active, no number; ! = not active in a repeat; [ ] = remark or other dose. Rows were chosen to be rich in hits. Some 6.2% of all compounds tested hit in one or more screens of this group. % is scaled to controls: 0 for no effect and ±100 for the full control effect.

SMILES | LASV entry inh | HCMV inh | Marburg entry inh | FMDV antiviral
COc1cc(-c2cc(C)c3c(OC)ccc(OC)c3n2)cc2c1OCCN(C(=O)C(C)c1n[nH]c(=O)c3ccccc13)C2 (stereo not given) | · | · | · | -8%
Cc1c(CCOC(=O)C2C3CC4CC(C3)CC2C4)sc[n+]1CC(=O)c1ccc(Br)cc1 (stereo not given) | -23% | -103*! | ? | ?
COc1ccc2c(c1)CCc1c(C(=O)Nc3c(C)nn(Cc4ccc(Cl)cc4)c3C)noc1-2 | -10%[46.1 µM] | -79* | -4%[46.1 µM] | -26%
O=C(CCCc1nc(-c2ccc(Cl)cc2)no1)Nc1cccnc1 | ? | -72* | -49% | ?
COc1ccc(NC(=O)N2CC[C@@]3(CCCN(C(=O)c4cnccn4)C3)C2)cc1 | · | · | · | -18%
CC1(C)N=C(N)N=C(N)N1CCCCc1ccccc1 | ? | -98* | ? | 0%
COc1ccc2c(c1)C(=O)C(=O)N2CC1COc2ccccc2O1 (stereo not given) | · | -82* | · | -19%
CSc1cccc(NS(=O)(=O)c2ccc3c(c2)CCN3C(C)=O)c1 | · | -88* | · | -21%
COCCNC(=O)c1cnn(-c2cccc(C)c2)c1-n1cccc1 | 19%[46.1 µM] | + | · | 12%
O=c1n(Cc2ccc(Cl)cc2)c2ccccc2c2nc(-c3ccccc3)nn12 | 18%[46.1 µM] | -3 | 3%[46.1 µM] | -12%
O=C(NCc1cccnc1)c1ccc(-c2cc3ccccc3oc2=O)cc1 | · | -66* | · | -6%
O=C(O[C@@H]1Cc2c(O)cc(O)cc2OC1c1ccc(O)c(O)c1)c1cc(O)c(O)c(O)c1 (stereo not given in full) | · | · | · | 5%
COc1ccc(C(=O)C(CN2CCOCC2)c2ccccc2)cc1 (stereo not given) | 13µM* | -99* | ? | 11µM*
Clc1ccc(CN2CCCCCC2)cc1 | 10% | 18 | 0% | -21%
N=c1n(CCO)c2ccccc2n1CCOc1ccc(Cl)cc1Cl | · | -2 | 1% | 28µM*
CC(C)(C)c1ccc(-c2n[nH]c(=S)n2C2CCCC2)cc1 | ? | -91* | ? | ?
COc1cccc(-c2ccc3c(c2)N(Cc2cccc(F)c2)C(=O)C(C)S3)c1 (stereo not given) | · | 5 | · | ?
CCC1CN(C(=O)N2CCC(C(=O)NCc3cccs3)CC2)c2ccccc2O1 (stereo not given) | 1%[46.1 µM] | -2 | · | ?
CC(C)Oc1ccc(C(=O)NCC2Cc3cc(F)cc(-c4cnccn4)c3O2)cc1 (stereo not given) | · | · | · | 0%
O=C(NCc1cccnc1)c1cccc(S(=O)(=O)N2CCCCC2)c1 | 10% | -81* | -7% | -16%
CCOCCN1CCN(C2c3ccccc3CSc3ccccc32)CC1 (stereo not given) | ? | ? | 13µM* | -24%
COc1ccc(C=CC2=C[C@]3(C)C[C@]2(C)[C@H](c2ccc(OC)cc2)CC3=O)cc1 | · | · | 4%[14.2 µM] | ·
Cc1cc(C)n2nc(C(=O)N/N=C/c3c4ccccc4cc4ccccc34)nc2n1 | ? | -76* | ? | ?
CCCCCN1C(=O)c2cc(OC)ccc2[C@@]2(C(=O)OCC)Cc3cc(Cl)ccc3[C@@H]12 | · | -103* | · | 7.9µM*
Cc1ccc(-n2ncc(C(=O)Nc3ccc4c(c3)OCO4)c2C2CCN(C(=O)OC(C)(C)C)CC2)c(C)c1 | ? | 23 | · | 16%
SMILES | LASV entry inh | HCMV inh | Marburg entry inh | FMDV antiviral
CNC(=S)N1CCc2cc(OC)c(OC)cc2C1COc1ccc(OC)cc1 (stereo not given) | ? | 272 | ? | 3%
COc1ccccc1CNC(=O)c1cc(-c2cc(F)ccc2OC(C)C)n[nH]1 | · | -30 | · | 0%
COC(=O)[C@]12C[C@H](CC(=O)NCC34CC5CC(CC(C5)C3)C4)C(=O)N(CCC3=CCCCC3)C1=C[C@H](COCc1ccccc1)O[C@@H]2C | · | 50 | · | ·
O=C1c2ccccc2S(=O)(=O)c2cc(N3CCN(C(=O)c4ccccc4)CC3)ccc21 | · | -12 | · | 40µM*
CCCC(=O)N1CC2(C1)CN(C(=O)CN1CCOCC1)[C@H](CO)c1c2c2ccc(OC)cc2n1C | · | 1 | · | ·
COc1ccc(-c2cc3c(nn2)-c2ccccc2C3=O)cc1 | ? | -16 | ? | 10µM*
COc1ccc([N+](=O)[O-])cc1Nc1c2ccccc2nc2ccccc12 | · | ? | · | 32µM*
Oc1c(C(c2ccccn2)N2CCC(Cc3ccccc3)CC2)cc(Cl)c2cccnc12 (stereo not given) | ? | -90* | ? | 22µM*
Cc1ccc(-c2csc(N/N=C/c3ccco3)n2)c(C)c1 | 3.3µM* | ? | 1.8µM* | -6%
CCCn1c(CN(Cc2ccccc2)Cc2ccccc2)nc2c1c(=O)n(C)c(=O)n2C | -16% | · | ? | 25µM*
COc1ccc(NC(=O)c2ccc(-c3ccc([N+](=O)[O-])cc3)o2)cc1 | 17%[46.1 µM] | -61* | ? | -15%
Cc1ccc(NC(=O)C2CCCN2S(=O)(=O)c2ccc3c(c2)CCCC(=O)N3)cc1C (stereo not given) | -1%[46.1 µM] | -25 | · | -28%
Cc1ccc(OCC(=O)NC(=S)Nc2cccc(NC(=O)c3ccc(Cl)cc3Cl)c2)cc1 | 9% | -73* | 5% | 0%
COc1ccc(/C=N/n2c(SC)nnc2-c2ccccc2)c(OC)c1OC | 3.5µM* | ? | 5µM* | -29%
Cc1cccc(NC(=O)C(Cc2ccccc2)NS(=O)(=O)c2ccc3c(c2)c(=O)n(C)c(=O)n3C)c1 (stereo not given) | 26%[46.1 µM] | -12 | -9%[46.1 µM] | -18%
Cc1ccc(Sc2ccc([N+](=O)[O-])cc2[N+](=O)[O-])nc1 | ? | 4 | ? | ?
CN(C)Cc1nc2ccccc2c(=O)n1Cc1nc(-c2cc3ccccc3o2)cs1 | -2% | 7 | 11µM* | -28%
CCOc1ccccc1NC(=S)Nc1ncccc1C | ? | -61* | ? | 5%
O=C(c1ccc([N+](=O)[O-])cc1)N(c1ccccn1)c1ccccn1 | 23% | -18 | 9%[46.1 µM] | 5%
O=C(Cc1cccs1)Nc1cccc(-c2nc3cc4ccccc4cc3[nH]2)c1 | ? | -88* | ? | -5%
Cc1ccc2[nH]c(C(=O)NCc3nc(-c4cccc(NC(=O)c5cc(C)oc5C)c4)oc3C)cc2c1 | · | · | · | 2%
Cc1cccc(C)c1-n1nnnc1C(c1cc2ccccc2o1)N1CCC(n2c(=O)[nH]c3ccccc32)CC1 (stereo not given) | · | -67* | · | 10µM*
Cc1ccc(-n2[nH]c(C)c(/C=N/Nc3ccc([N+](=O)[O-])cc3[N+](=O)[O-])c2=O)cc1C | ? | -40 | 3% | 10µM*
COc1cccc(-n2c(SC)nnc2C2CCN(Cc3nc4ccccc4s3)CC2)c1 | · | · | · | -13%
O=C(Nc1ccccc1)Nc1ccc(Br)c(Cl)c1 | -30% | -98* | -34% | 10%
Cc1cc(C)cc(NC(=O)c2ccc3oc(=O)c(S(=O)(=O)c4ccc(F)cc4)cc3c2)c1 | -9%[46.1 µM] | 5 | ? | 20µM*

From PubChem
